# High-throughput results deposited in PubChem BioAssay by several laboratories.
# MT1-MMP txn act: MT1-MMP promoter reporter activation – cell-based, luciferase luminescence, primary screen | AID 750, 2007 | actives 0.16% (n = 86,000) | activation factor at 10 µM | HT1080 MT1-MMP promoter luciferase reporter, overnight; stronger effect = higher value;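 active means activation factor of at least 2 for MT1-MMP transcription at 10 µM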
# TNAP act DEA: human TNAP enzyme activators, primary screen, biochemical, luminescent, intermediate phosphate acceptor level | 64,000 tested, under 10 active | purified TNAP, CDP-star luminescence, 100 mM DEA, 30 min; stronger effect = higher value; scale: 0 levamisole-inhibited, 1 vehicle-only enzyme | activation factor at 20 µM | Alkaline phosphatase, tissue-nonspecific isozyme (Homo sapiens), P05186;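 active means activation factor of at least 2 at 20 µM, relative to controls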
# Smad3 inh: Smad3/FoxH1 peptide binding inhibitors, primary screen, biochemical, TR-FRET; Mothers against decapentaplegic homolog 3 (Homo sapiens), P84022; TR-FRET Smad3/Dy647-FoxH1 peptide binding, europium anti-His; inhibition, % at 25 µM; actives 0.29% (n = 88,000);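 active means compounds that reduce the energy-transfer binding signal between the protein and its labelled peptide by more than half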;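 further: 0% = Smad3 plus labelled peptide maximal FRET and 100% = peptide-only background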
# HePTP inh: inhibitors of human HePTP phosphatase, primary screen, biochemical, absorbance, leukemia target | AID 521, 2006 | Tyrosine-protein phosphatase non-receptor type 7 (Homo sapiens), P35236 | inhibition, % at 20 µM | recombinant HePTP phosphatase activity, OD absorbance | actives 0.64% (n = 110,000); in the data active means inhibition above about 50%;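 further: plate controls were vehicle for no effect and reference inhibitor for full effect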
# Target sequence (P35236 whole entry, looked up): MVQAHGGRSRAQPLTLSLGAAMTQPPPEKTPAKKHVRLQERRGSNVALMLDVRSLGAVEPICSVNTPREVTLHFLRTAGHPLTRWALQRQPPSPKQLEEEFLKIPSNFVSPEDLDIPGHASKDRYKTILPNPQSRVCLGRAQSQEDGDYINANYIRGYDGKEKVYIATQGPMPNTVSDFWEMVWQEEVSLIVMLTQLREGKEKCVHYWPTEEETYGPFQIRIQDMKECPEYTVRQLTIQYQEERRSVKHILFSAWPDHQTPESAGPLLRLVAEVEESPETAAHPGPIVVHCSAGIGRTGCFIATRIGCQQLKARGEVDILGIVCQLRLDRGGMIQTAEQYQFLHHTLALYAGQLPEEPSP
# Ec RNAP inh: E. coli RNAP inhibitors, biochemical | DNA-directed RNA polymerase subunit beta (Escherichia coli (strain K12)), P0A8V2 | E. coli RNA polymerase, fluorescence transcription assay | inhibition, %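 (tested at 10 µM)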 | actives 0.2% (n = 62,000); in the data active means inhibition above about 20%;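 further: 0% = enzyme without compound and 100% = no enzyme blank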
# The depositor's hits bear a star; · = not tested or not shown; [ ] = remark or other dose. The list is not random: actives were taken first. Their share in the collection is about 0.8%.
SMILES,MT1-MMP txn act,TNAP act DEA,Smad3 inh,HePTP inh,Ec RNAP inh
CC(=O)NC1C(O)CC2C3CC=C4CC(O)CCC4(C)C3CCC21C (centres undefined),·,·,·,1,·
COC(=O)CN(c1ccc(Cl)c(Cl)c1)S(=O)(=O)c1ccccc1,·,·,·,6,·
CN1C(=O)/C(=C2/SC(=S)N(CCC(=O)O)C2=O)c2cc(Br)ccc21,·,·,·,104*,·
NC(N)=NC(N)=Nc1c(F)c(F)c(F)c(F)c1F,·,·,56*,·,·
Cc1cccc(N2C(=O)NC(=O)/C(=C/c3ccc(-c4ccccc4[N+](=O)[O-])o3)C2=O)c1,·,·,·,0,·
Cc1cc(Br)cc(/C=N/NC(=O)c2ccc3c(c2)OCO3)c1O,·,·,·,-3,·
N#C/C(=C\c1ccccc1Cl)c1nc(-c2cccs2)cs1,·,·,·,2,·
Cc1cccc(NC(=O)CN(c2ccc(Br)cc2)S(=O)(=O)c2ccccc2)c1C,·,·,·,9,·
NC(=O)COc1ccc(C2c3c(oc4ccccc4c3=O)C(=O)N2CC2CCCO2)cc1 (centres undefined),1.1,0.9,77*,-5,10
C=CCN1C(=O)/C(=C\c2ccc(-c3ccc(Br)cc3)o2)C(=O)NC1=S,·,·,·,100*,·
CC(=O)OCC(=O)[C@@]12OC(C)(C)O[C@@H]1C[C@H]1[C@H]3CC=C4C[C@@H](O)CC[C@]4(C)[C@@H]3CC[C@@]12C,·,·,98*,·,·
COc1ccc(/C=C2/SC(N3CCCCC3)=NC2=O)cc1,·,·,·,3,·
O=C1Nc2ccccc2CCC1Sc1nnc(-c2ccc(Cl)cc2)s1 (centres undefined),2.1*,·,-19,·,·
O=C1Cc2ccccc2N1c1c(Cl)cccc1Cl,2.2*,·,-2,·,·
CC(C)COc1ccc(/C=C2\SC(=S)NC2=O)c2ccccc12,·,·,·,2,·
CN1C(=O)/C(=C/C=C/c2ccco2)SC1=S,·,·,·,52*,·
O=C1CS/C(=N\N=C\c2cccc(Br)c2)N1,·,·,·,9,·
CCc1cc2c(SCC(=O)c3ccccc3)ncnc2s1,1.4,·,-6,·,·
Cc1sc(NC(=O)c2ccc(Cl)s2)c(C(N)=O)c1C,2.2*,0.9,-14,-6,3
CCCCOC(=O)CSc1nc(N)c(C#N)c(-c2ccc(OCC)cc2)c1C#N,1.1,0.9,78*[fluorescence artefact?],10,13
COc1ccccc1C(=O)Nc1nc(C)c(C(C)=O)s1,·,·,·,-10,·
O=C(NNc1nc(-c2ccccc2)c2cc(Br)ccc2n1)c1ccccc1,·,·,·,4,·
Cc1ccc(C23CC4CC(CC(C(=O)Nc5cccc(C(=O)O)c5)(C4)C2)C3)cc1,·,·,·,2,·
Cc1cccc2c(Nc3ccc(S(N)(=O)=O)cc3)c3ccc([N+](=O)[O-])cc3nc12,·,·,·,12,·
CC(C)NC(=O)c1cc(-c2ccc(Br)cc2)on1,5.1*,0.9,-1,6,4
SMILES,MT1-MMP txn act,TNAP act DEA,Smad3 inh,HePTP inh,Ec RNAP inh
CN1C(=O)/C(=C2\SC(=S)N(C(CCC(=O)O)C(=O)O)C2=O)c2ccccc21 (centres undefined),1.2,0.9,-13,11,6
C[C@H]1[C@H](C)CC[C@@]2(C(=O)O)CC[C@@]3(C)C(=CC[C@H]4[C@]5(C)C[C@H](O)[C@@H](O)[C@@](C)(CO)[C@H]5[C@H](O)C[C@@]43C)[C@H]12,·,·,86*,·,·
Cc1cc(Br)ccc1N1C(=O)/C(=C/C=C/c2ccccc2)C(=O)NC1=S,·,·,·,-3,·
CCn1c(COc2ccc(C)cc2)nnc1SCC(=O)C(C)(C)C,1.2,0.9,-10,-4,5
COc1ccc(OC)c(N(CC(=O)Nc2ccc(Br)cc2)S(C)(=O)=O)c1,·,·,·,0,·
O=C(N/N=C/c1ccc2c(c1)OCO2)c1sc2cc(Cl)ccc2c1Cl,·,·,·,58*,·
O=C(Nc1ccc(OC(F)(F)C(F)F)cc1)C(c1ccccc1)c1ccccc1,·,·,·,1,·
COc1ccc(/C(C)=N/NC(=O)CN(c2ccc(C)cc2)S(=O)(=O)c2ccccc2)cc1OC,·,·,·,6,·
O=C(c1cc(-c2cccs2)nc2ccccc12)N1CCN(c2ccccc2)CC1,·,·,·,0,·
O=C1S/C(=C/c2ccc3c(c2)OCO3)C(=O)N1CN1CCCC1,·,·,·,0,·
CCOc1ccc(-c2nn(-c3ccccc3)cc2/C=C2\SC(=S)N(C3CCS(=O)(=O)C3)C2=O)cc1 (centres undefined),1.3,·,16,·,·
C#CCn1cc(/C=C2\C(=O)NC(=O)N(c3ccc(C)cc3)C2=O)c2ccccc21,·,·,·,85*,·
CC(=O)NC1=NC(=O)/C(=C/c2cc(C)n(-c3cccc(C(=O)O)c3)c2C)S1,·,·,·,101*,·
O=C1NN(c2ccc(F)c(Cl)c2)C(=O)/C1=C\c1ccco1,·,·,·,99*,·
Cc1cccn2c(=O)c3cc(C(=O)Nc4ccc(N(C)C)cc4)n(C)c3nc12,0.9,0.9,63*[fluorescence artefact?],7,7
CCOc1ccc(N/C=C(/C#N)c2nc(-c3ccc(F)cc3)cs2)cc1,·,·,·,8,·
N#CC(C#N)=NNc1ccc(O)c(C(=O)O)c1,·,·,·,69*,·
CCOC(=O)c1ccc(N2NC(=O)/C(=C/c3ccc(-c4ccc(Cl)c(C(=O)O)c4)o3)C2=O)cc1,·,·,·,51*,·
CC(=O)Nc1ncc(Cc2ccc(F)cc2)s1,·,·,·,-9,·
O=c1[nH][nH]c(=S)c(=O)[nH]1,·,·,52*,·,·
CCOc1cccc(=O)c2c(C)oc(C)c12,1.2,·,14,-14,·
COc1ccc(CNc2ccc(Br)cc2C(=O)O)c(OC)c1,·,·,·,77*,·
O=C1NC(=O)N(c2cccc(F)c2)C(=O)/C1=C/c1ccc(I)o1,·,·,·,53*,·
O=C(c1ccc([N+](=O)[O-])cc1)n1c2c(c3ccccc31)CCCC2,·,·,·,104*,·
CCCC1=NN2C(=N)/C(=C/c3ccc(-c4ccc([N+](=O)[O-])cc4C)o3)C(=O)N=C2S1,·,·,·,82*,·
